In PubChem BioAssay:
For some assays here: Results with a measured potency or affinity are listed apart. Activity calls are given as the source filed them. How the calls were made is not given here.

These compounds were tested against Plasmodium falciparum protein kinase 6 (PK6, PF3D7_1337100) (UniProt Q8IDW1) (assay: PfPK6 kinase inhibitors, biochemical, TCAMS library (AID 1159586)). Settings: recombinant PfPK6, Kinase-Glo ATP depletion luminescence.
Sequence of Plasmodium falciparum protein kinase 6 (PK6, PF3D7_1337100) (Q8IDW1 1-305): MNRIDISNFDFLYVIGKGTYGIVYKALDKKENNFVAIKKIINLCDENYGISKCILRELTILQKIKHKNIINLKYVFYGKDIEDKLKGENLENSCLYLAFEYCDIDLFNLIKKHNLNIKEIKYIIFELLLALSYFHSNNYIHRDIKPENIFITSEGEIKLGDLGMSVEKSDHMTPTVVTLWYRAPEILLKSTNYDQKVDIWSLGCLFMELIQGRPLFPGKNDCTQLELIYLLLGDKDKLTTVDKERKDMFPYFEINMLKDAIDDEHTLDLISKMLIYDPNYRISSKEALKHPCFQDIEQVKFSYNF

outcome, inactive:
NCCCNc1ccc(-c2ccc(NC(=O)Nc3cc(C(F)(F)F)ccc3F)cc2)cn1
O=C(NCCN1CCC(c2ncc(-c3ccccc3)o2)CC1)c1ccc(NC(=O)c2ccc(Cl)cc2)cc1
O=C(c1cc(C(=O)Nc2ccccc2F)c(=O)n(-c2ccccc2F)c1)c1cc(Cl)ccc1O
CCN1CCC(N(Cc2ccc(-c3ccc(C(F)(F)F)cc3)cc2)C(=O)Cn2c(CCc3cccc(F)c3F)cc(=O)c3c2CCC3)CC1
Cc1ccc(NC(=O)c2ccc(N3CCC(c4ccccc4C)CC3)nc2)cc1
Cc1ccc2[nH]c3c(c2c1)CC(C(=O)NCCC(C)C)NC31CCN(Cc2ccccc2)CC1 (stereo not given)
CCc1cc2c3c(N)nc(N)nc3ccc2n1CC
CN(C)CCOc1cc(NC(=O)Nc2ccc(-c3ccccc3)cc2Cl)ccc1I
CN1CCCC1CCOc1ccc2c(c1)N(C(=O)Nc1cc(Br)cc(C(F)(F)F)c1)CC2 (stereo not given)
CN1CCN(c2ccnc3cc4ccccc4cc23)CC1
CC(=Nc1ccc(Cl)c(Cl)c1)N(C)C
CN1CCCc2cc(NC(=O)C=Cc3ccc(-c4ccc(F)cc4F)o3)ccc2C1
Cn1cncc1CCN(Cc1ccc(-c2ccc(C(F)(F)F)cc2)cc1)C(=O)Cn1c(SCc2cccc(F)c2F)cc(=O)c2ccccc21
Cc1cc(NC(=O)Nc2ccc(N(C)C)cc2)c2cc(Cl)ccc2n1
CC(CN1CCN(C)CC1)C(=O)Nc1cccc(-c2cccc(-c3nc4ccccc4[nH]3)c2)c1 (stereo not given)
Cc1ccccc1N1CCN(c2ccc(C(=O)Nc3ccccc3)cc2)CC1
OCCN1CCN(Cc2ccc(-c3ccc(-c4nc5ccc(C(F)(F)F)cc5[nH]4)s3)cc2)CC1
NC(N)=NCCCN(Cc1ccccc1)c1ccc(Cl)cc1
O=[N+]([O-])c1cccc(S(=O)(=O)N2CCN(CC(O)COc3ccc(-c4ccccc4)cc3)CC2)c1 (stereo not given)
COc1ccc(-c2cccc(NC(=O)c3ccc(Cl)cc3)c2)cc1CNC(C)C
c1cc2c3c(cccc3c1)NC(CCCCCCCCC1=Nc3cccc4cccc(c34)N1)=N2
CCc1ccc(C(=O)Nc2cccc(CN3CCCN(Cc4ccc(O)cc4)CC3)c2)cc1
c1ccc(COc2ccccc2COc2ccccc2-c2ccc3cccnc3n2)cc1
O=S(=O)(Nc1ccc(CCN2CCC(N3CCCCC3)CC2)cc1)c1ccc2ccccc2c1
Cc1cccc(CNc2nc(C)cc(N[C@@H](Cc3ccccc3)C(=O)NCCOc3ccccc3)n2)c1
Cc1cc(C(F)(F)F)n2nc(C3CCN(Cc4cc(C)c(O)c(C)c4)C3)cc2n1 (stereo not given)
CC1(C)CN(CCC2CCC(NC(=O)/C=C/c3ccccc3F)CC2)Cc2ccc(C#N)cc21 (stereo not given)
NC(N)=NCCCCN(Cc1ccccc1)c1ccccc1
Cc1cc(N(C)CCCN2CCCCC2)nc(Nc2ccc(Cl)cc2)n1
OCCNc1nc(Nc2ccc(Cl)cc2)nc2ccccc12
C[C@H](Cc1ccc(OCCCCCCOc2ccc(C[C@@H](C)NC[C@H](O)c3cccc(Cl)c3)cc2)cc1)NC[C@H](O)c1cccc(Cl)c1
Cc1sc(CNCCCNc2cc(=O)c3ccccc3[nH]2)c(I)c1C
Cc1cccc2[nH]c(-c3cccc(-c4cccc(NC(=O)C(C)CN(C)C)c4)c3)nc12 (stereo not given)
CN1CCN(Cc2cc3cc(NC(=O)/C=C/c4cccc(Cl)c4)ccc3s2)CC1
CCc1ccc(-c2cnc(N)c3cc(-c4ccnc(N)n4)ccc23)cc1
CCCN=CNc1cc(-c2csc(N=C(N)N)n2)cc([N+](=O)[O-])c1
CCOc1cc(Cc2cnc(N)nc2N)cc(OCC)c1OCCCCC(=O)OC
Cc1ccc(-n2c(Cc3cccc4ccccc34)nnc2SCCC#N)c(C)c1
CC(Nc1cc(-c2ccccn2)nc(-c2ccccn2)n1)c1ccccc1 (stereo not given)
CS(=O)(=O)CCOCc1ccc(-c2ccc3ncnc(Nc4ccc(OCc5cccc(F)c5)c(Cl)c4)c3c2)o1

Each compound was assayed against Protein kinase 7 (PK7), Plasmodium falciparum 3D7 (PF3D7_0213400) (UniProt Q7YTF7) (assay: inhibition of Plasmodium PK7 catalytic activity – biochemical, TCAMS antimalarial set, Kinase-Glo luminescence (AID 1159587)). Settings: recombinant PfPK7, Kinase-Glo ATP depletion luminescence.
Sequence of Protein kinase 7 (PK7), Plasmodium falciparum 3D7 (PF3D7_0213400) (Q7YTF7 1-343): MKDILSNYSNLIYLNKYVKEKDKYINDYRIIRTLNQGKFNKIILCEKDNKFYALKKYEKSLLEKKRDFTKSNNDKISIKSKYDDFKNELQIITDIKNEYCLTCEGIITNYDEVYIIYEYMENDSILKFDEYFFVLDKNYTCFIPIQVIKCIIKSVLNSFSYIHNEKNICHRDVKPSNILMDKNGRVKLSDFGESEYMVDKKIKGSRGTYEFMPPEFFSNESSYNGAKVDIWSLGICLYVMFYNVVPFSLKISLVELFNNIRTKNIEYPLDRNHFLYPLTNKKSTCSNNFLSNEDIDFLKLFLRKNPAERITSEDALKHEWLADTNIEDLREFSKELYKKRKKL

outcome, inactive:
NCCCNc1ccc(-c2ccc(NC(=O)Nc3cc(C(F)(F)F)ccc3F)cc2)cn1
O=C(NCCN1CCC(c2ncc(-c3ccccc3)o2)CC1)c1ccc(NC(=O)c2ccc(Cl)cc2)cc1
O=C(c1cc(C(=O)Nc2ccccc2F)c(=O)n(-c2ccccc2F)c1)c1cc(Cl)ccc1O
CCN1CCC(N(Cc2ccc(-c3ccc(C(F)(F)F)cc3)cc2)C(=O)Cn2c(CCc3cccc(F)c3F)cc(=O)c3c2CCC3)CC1
Cc1ccc(NC(=O)c2ccc(N3CCC(c4ccccc4C)CC3)nc2)cc1
Cc1ccc2[nH]c3c(c2c1)CC(C(=O)NCCC(C)C)NC31CCN(Cc2ccccc2)CC1 (stereo not given)
CCc1cc2c3c(N)nc(N)nc3ccc2n1CC
CN(C)CCOc1cc(NC(=O)Nc2ccc(-c3ccccc3)cc2Cl)ccc1I
CN1CCCC1CCOc1ccc2c(c1)N(C(=O)Nc1cc(Br)cc(C(F)(F)F)c1)CC2 (stereo not given)
CN1CCN(c2ccnc3cc4ccccc4cc23)CC1
CC(=Nc1ccc(Cl)c(Cl)c1)N(C)C
CN1CCCc2cc(NC(=O)C=Cc3ccc(-c4ccc(F)cc4F)o3)ccc2C1
Cn1cncc1CCN(Cc1ccc(-c2ccc(C(F)(F)F)cc2)cc1)C(=O)Cn1c(SCc2cccc(F)c2F)cc(=O)c2ccccc21
Cc1cc(NC(=O)Nc2ccc(N(C)C)cc2)c2cc(Cl)ccc2n1
CC(CN1CCN(C)CC1)C(=O)Nc1cccc(-c2cccc(-c3nc4ccccc4[nH]3)c2)c1 (stereo not given)
Cc1ccccc1N1CCN(c2ccc(C(=O)Nc3ccccc3)cc2)CC1
OCCN1CCN(Cc2ccc(-c3ccc(-c4nc5ccc(C(F)(F)F)cc5[nH]4)s3)cc2)CC1
NC(N)=NCCCN(Cc1ccccc1)c1ccc(Cl)cc1
O=[N+]([O-])c1cccc(S(=O)(=O)N2CCN(CC(O)COc3ccc(-c4ccccc4)cc3)CC2)c1 (stereo not given)
COc1ccc(-c2cccc(NC(=O)c3ccc(Cl)cc3)c2)cc1CNC(C)C
c1cc2c3c(cccc3c1)NC(CCCCCCCCC1=Nc3cccc4cccc(c34)N1)=N2
CCc1ccc(C(=O)Nc2cccc(CN3CCCN(Cc4ccc(O)cc4)CC3)c2)cc1
c1ccc(COc2ccccc2COc2ccccc2-c2ccc3cccnc3n2)cc1
O=S(=O)(Nc1ccc(CCN2CCC(N3CCCCC3)CC2)cc1)c1ccc2ccccc2c1
Cc1cccc(CNc2nc(C)cc(N[C@@H](Cc3ccccc3)C(=O)NCCOc3ccccc3)n2)c1
Cc1cc(C(F)(F)F)n2nc(C3CCN(Cc4cc(C)c(O)c(C)c4)C3)cc2n1 (stereo not given)
CC1(C)CN(CCC2CCC(NC(=O)/C=C/c3ccccc3F)CC2)Cc2ccc(C#N)cc21 (stereo not given)
NC(N)=NCCCCN(Cc1ccccc1)c1ccccc1
Cc1cc(N(C)CCCN2CCCCC2)nc(Nc2ccc(Cl)cc2)n1
OCCNc1nc(Nc2ccc(Cl)cc2)nc2ccccc12
C[C@H](Cc1ccc(OCCCCCCOc2ccc(C[C@@H](C)NC[C@H](O)c3cccc(Cl)c3)cc2)cc1)NC[C@H](O)c1cccc(Cl)c1
Cc1sc(CNCCCNc2cc(=O)c3ccccc3[nH]2)c(I)c1C
Cc1cccc2[nH]c(-c3cccc(-c4cccc(NC(=O)C(C)CN(C)C)c4)c3)nc12 (stereo not given)
CN1CCN(Cc2cc3cc(NC(=O)/C=C/c4cccc(Cl)c4)ccc3s2)CC1
CCc1ccc(-c2cnc(N)c3cc(-c4ccnc(N)n4)ccc23)cc1
CCCN=CNc1cc(-c2csc(N=C(N)N)n2)cc([N+](=O)[O-])c1
CCOc1cc(Cc2cnc(N)nc2N)cc(OCC)c1OCCCCC(=O)OC
Cc1ccc(-n2c(Cc3cccc4ccccc34)nnc2SCCC#N)c(C)c1
CC(Nc1cc(-c2ccccn2)nc(-c2ccccn2)n1)c1ccccc1 (stereo not given)
CS(=O)(=O)CCOCc1ccc(-c2ccc3ncnc(Nc4ccc(OCc5cccc(F)c5)c(Cl)c4)c3c2)o1
